These results are taken from the supplement of paper PMC10849652.

The full data set covers some 7,900 targets. This sample favours those with a hit. About 0.6% of all pairs of compound and target were hits. Values without a mark were called inactive.

Common to all, as to experiment: log2 fold change, soluble protein after heating vs DMSO (PISA); higher = thermal stabilisation; K562 cells, 10 uM, 30 min; active = over 0.2 and 3.5 SD of the protein, either way, in both replicates (recomputed)
Compound in one assay: Cc1ccc(NC(=O)c2ccc(CN3CC[C@H](N(C)C)C3)c(C(F)(F)F)c2)cc1Nc1nccc(-c2cncnc2)n1 [bafetinib]
An outline of the steps: (§1)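 For each measurement, 10 μM compound was applied for 30 min to K562 cells at 2×10^6 cells/mL. Aliquots were heated for 3 min across 48°C-58°C, pooled, and extracted in PBS with 0.5% NP-40 at 4°C; the supernatant after 21,000xg for 90 min was soluble protein. This was quantified by TMTpro 16plex LC-MS/MS with channel sums equalised, and thermal stability was reported relative to control samples from duplicates, on a log2 fold-change scale.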

Compound in assay [1]: Cc1cccc(CC(=O)N2CCc3c2ccc(-c2cn(C)c4ncnc(N)c24)c3F)n1
In short, it runs like this:
as §1

Compound in the next assay: Cc1cn(-c2cc(NC(=O)c3ccc(C)c(Nc4nccc(-c5cccnc5)n4)c3)cc(C(F)(F)F)c2)cn1 [nilotinib]
In short, it runs like this: as §1

Compound in assay [2]: Cc1nc(Nc2n[nH]c3c2CN(C(=O)N[C@H](CN(C)C)c2ccccc2)C3(C)C)c2sccc2n1
In short, it runs like this:
as §1

Compound in the next assay: Cc1nc(Nc2ncc(C(=O)Nc3c(C)cccc3Cl)s2)cc(N2CCN(CCO)CC2)n1 [dasatinib]
An outline of the steps: as §1

Compound in assay [3]: Cc1ncc(-c2ccnc(Nc3ccc(S(C)(=O)=O)cc3)n2)n1C(C)C
An outline of the steps: as §1

Compound in assay [4]: Cn1cc(-c2ccc3c(c2)CCN3C(=O)Cc2cccc(C(F)(F)F)c2)c2c(N)ncnc21
In short, it runs like this:
as §1

Compound in assay [5]: Cn1cc(-c2ccc3nnc(C(F)(F)c4ccc5ncccc5c4)n3n2)cn1
In short, it runs like this:
as §1

Compound in a further assay: Cn1cncc1[C@@](N)(c1ccc(Cl)cc1)c1ccc2c(c1)c(-c1cccc(Cl)c1)cc(=O)n2C [tipifarnib]
An outline of the steps:
as §1

Compound in a further assay: FC(F)(F)c1ccc(/C=C/c2nc(COc3ccc(CCCCn4ccnn4)cc3)co2)cc1 [mubritinib]
In short, it runs like this:
as §1

Sequence of UniProt O43615 (O43615 whole entry, looked up): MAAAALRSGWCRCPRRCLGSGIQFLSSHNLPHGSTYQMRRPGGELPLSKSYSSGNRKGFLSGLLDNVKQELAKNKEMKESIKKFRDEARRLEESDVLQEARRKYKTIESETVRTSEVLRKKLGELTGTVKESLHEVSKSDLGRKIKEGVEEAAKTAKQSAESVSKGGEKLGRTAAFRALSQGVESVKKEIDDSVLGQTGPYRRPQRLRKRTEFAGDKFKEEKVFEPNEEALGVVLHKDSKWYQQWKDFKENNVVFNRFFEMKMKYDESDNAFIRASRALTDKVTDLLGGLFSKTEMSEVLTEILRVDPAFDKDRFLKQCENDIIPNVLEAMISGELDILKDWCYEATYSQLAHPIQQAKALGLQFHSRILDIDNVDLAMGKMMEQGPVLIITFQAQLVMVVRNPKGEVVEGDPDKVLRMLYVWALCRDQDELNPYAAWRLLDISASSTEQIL
Sequence of UniProt Q00059 (Q00059 whole entry, looked up): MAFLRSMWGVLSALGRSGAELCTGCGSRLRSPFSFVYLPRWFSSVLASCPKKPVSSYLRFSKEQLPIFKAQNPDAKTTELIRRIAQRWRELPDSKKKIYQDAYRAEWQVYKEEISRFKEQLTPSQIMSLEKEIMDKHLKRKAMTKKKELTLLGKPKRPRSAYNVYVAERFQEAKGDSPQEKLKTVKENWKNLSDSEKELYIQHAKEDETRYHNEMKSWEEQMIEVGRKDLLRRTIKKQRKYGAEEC
Sequence of UniProt Q9Y5J6 (Q9Y5J6 whole entry, looked up): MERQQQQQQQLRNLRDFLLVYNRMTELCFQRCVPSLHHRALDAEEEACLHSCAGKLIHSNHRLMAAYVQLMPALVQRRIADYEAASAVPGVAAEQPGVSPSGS
Sequence of UniProt Q8WUH2 (Q8WUH2 whole entry, looked up): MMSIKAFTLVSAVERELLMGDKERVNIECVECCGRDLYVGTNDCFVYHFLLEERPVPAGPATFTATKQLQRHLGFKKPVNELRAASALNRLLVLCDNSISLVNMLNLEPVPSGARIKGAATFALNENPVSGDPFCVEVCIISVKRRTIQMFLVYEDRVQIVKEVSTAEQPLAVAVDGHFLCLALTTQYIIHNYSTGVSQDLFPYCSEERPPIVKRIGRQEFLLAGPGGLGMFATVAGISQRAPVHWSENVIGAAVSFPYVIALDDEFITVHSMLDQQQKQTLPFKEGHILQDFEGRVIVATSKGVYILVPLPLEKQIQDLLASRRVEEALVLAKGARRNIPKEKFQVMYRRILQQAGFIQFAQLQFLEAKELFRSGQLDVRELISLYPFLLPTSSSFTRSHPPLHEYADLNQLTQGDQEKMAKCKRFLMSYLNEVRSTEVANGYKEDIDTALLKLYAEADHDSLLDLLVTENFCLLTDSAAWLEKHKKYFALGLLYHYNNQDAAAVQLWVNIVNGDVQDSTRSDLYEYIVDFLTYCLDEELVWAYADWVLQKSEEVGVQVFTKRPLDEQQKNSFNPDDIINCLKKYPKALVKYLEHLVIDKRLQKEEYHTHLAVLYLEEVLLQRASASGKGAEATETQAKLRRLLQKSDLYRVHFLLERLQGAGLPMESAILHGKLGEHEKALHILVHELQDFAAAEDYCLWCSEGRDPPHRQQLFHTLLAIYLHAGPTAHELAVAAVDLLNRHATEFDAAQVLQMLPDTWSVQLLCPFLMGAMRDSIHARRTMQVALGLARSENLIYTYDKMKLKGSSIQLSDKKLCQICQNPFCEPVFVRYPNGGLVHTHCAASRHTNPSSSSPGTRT
Sequence of UniProt P62072 (P62072 whole entry, looked up): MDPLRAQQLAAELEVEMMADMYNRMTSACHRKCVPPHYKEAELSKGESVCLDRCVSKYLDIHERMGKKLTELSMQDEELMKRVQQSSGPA
Sequence of UniProt Q9UP52 (Q9UP52 whole entry, looked up): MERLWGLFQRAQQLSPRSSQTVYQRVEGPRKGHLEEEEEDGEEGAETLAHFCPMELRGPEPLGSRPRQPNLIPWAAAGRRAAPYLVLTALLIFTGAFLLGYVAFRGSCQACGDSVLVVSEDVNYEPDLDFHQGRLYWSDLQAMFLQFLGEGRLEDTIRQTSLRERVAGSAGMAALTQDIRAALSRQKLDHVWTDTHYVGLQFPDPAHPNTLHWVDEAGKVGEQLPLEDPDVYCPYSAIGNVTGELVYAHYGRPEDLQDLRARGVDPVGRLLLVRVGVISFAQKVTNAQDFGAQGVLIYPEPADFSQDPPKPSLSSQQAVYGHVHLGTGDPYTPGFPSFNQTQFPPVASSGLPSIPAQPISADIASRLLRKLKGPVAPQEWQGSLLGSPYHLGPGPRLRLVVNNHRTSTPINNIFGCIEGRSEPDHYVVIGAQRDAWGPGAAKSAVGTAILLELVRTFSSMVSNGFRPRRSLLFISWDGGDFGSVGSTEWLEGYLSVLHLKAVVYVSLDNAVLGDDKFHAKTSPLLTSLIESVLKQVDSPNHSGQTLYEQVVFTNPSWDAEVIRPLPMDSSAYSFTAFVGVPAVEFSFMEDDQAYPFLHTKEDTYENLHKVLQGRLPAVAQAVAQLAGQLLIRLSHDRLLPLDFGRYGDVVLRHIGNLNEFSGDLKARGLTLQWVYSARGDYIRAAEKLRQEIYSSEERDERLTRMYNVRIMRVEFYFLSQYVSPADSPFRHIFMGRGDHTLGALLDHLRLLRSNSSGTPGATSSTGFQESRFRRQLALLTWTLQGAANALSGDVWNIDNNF
Sequence of UniProt Q9Y5M8 (Q9Y5M8 whole entry, looked up): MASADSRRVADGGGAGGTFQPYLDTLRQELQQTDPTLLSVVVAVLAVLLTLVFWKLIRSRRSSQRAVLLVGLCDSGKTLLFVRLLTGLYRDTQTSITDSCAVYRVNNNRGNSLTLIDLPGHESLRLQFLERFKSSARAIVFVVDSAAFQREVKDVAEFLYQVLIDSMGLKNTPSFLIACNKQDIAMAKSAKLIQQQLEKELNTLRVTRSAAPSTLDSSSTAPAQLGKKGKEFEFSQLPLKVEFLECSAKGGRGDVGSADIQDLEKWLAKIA
Sequence of UniProt Q8WXA9 (Q8WXA9 whole entry, looked up): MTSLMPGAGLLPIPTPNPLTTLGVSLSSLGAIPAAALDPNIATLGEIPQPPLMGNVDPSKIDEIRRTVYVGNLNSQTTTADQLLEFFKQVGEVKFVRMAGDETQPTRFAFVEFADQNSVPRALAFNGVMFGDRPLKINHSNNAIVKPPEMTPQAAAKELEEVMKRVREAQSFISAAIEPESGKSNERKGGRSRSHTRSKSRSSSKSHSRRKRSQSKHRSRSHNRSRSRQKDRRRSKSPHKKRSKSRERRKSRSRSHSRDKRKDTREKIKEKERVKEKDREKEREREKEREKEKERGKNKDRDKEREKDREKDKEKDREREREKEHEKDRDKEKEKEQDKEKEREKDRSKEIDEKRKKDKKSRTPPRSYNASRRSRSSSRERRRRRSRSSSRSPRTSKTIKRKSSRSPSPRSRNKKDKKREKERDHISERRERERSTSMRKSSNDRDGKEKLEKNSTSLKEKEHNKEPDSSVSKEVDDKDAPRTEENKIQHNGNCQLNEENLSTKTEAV
Sequence of UniProt Q9NQZ5 (Q9NQZ5 whole entry, looked up): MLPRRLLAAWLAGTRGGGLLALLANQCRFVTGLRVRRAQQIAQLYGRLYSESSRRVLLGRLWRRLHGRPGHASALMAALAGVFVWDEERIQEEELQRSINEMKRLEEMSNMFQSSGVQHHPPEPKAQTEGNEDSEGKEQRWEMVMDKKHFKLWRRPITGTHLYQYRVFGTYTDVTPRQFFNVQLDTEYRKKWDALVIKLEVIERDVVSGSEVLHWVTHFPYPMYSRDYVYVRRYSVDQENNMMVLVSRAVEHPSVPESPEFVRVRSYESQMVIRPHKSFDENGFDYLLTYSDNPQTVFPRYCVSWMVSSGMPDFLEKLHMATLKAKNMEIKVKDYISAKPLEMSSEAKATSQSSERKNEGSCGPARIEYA
Sequence of UniProt Q9H5Q4 (Q9H5Q4 whole entry, looked up): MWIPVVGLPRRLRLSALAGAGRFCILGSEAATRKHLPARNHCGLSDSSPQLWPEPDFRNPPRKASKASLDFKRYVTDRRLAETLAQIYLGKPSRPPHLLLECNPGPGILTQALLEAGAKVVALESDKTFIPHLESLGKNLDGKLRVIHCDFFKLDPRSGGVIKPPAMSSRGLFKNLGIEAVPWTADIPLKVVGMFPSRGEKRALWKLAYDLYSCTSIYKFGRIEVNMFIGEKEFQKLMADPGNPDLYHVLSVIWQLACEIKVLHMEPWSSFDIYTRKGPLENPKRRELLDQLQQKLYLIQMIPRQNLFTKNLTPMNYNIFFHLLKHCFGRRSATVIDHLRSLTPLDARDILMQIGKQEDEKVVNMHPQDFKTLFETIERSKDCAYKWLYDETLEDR
Sequence of UniProt P51692 (P51692 whole entry, looked up): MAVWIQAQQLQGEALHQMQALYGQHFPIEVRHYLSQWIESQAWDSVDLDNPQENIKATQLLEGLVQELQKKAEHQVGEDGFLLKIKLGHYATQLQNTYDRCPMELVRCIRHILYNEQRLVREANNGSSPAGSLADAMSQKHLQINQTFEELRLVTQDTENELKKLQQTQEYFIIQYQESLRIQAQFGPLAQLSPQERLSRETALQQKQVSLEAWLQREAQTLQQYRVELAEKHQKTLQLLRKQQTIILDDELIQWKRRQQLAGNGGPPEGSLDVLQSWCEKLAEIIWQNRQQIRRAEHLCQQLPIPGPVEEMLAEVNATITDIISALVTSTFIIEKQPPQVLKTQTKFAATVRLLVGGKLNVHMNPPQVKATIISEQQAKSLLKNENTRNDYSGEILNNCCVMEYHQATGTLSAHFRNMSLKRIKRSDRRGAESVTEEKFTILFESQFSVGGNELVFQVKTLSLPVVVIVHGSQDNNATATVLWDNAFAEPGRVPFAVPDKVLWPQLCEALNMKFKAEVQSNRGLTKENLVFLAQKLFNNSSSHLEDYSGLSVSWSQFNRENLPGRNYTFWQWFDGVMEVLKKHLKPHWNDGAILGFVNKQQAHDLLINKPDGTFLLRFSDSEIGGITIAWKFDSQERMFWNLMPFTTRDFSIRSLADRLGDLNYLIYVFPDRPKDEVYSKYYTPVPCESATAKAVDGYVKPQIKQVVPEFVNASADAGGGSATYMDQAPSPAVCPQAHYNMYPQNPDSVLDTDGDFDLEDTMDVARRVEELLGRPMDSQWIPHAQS

On to SRPRB (UniProt Q9Y5M8), for which the log2 fold change with bafetinib was 0.107; in [1], 0.14; with nilotinib it was 0.035; in assay [2], 0.026; with dasatinib it was -0.094; in assay [3], 0.121. Further, the log2 fold change is 0.076 in [4], 0.031 in [5], -0.123 with tipifarnib and 0.134 in the assay with mubritinib.

Turning to SRSF3 (UniProt P84103), the log2 fold change with bafetinib is 0.126; in [1], -0.028; with nilotinib, 0.075; in [2] it was -0.544 (active); in the assay with dasatinib, 0.173; in assay [3], 0.082. The log2 fold change in assay [4] is -0.199; in [5], -0.154; with tipifarnib, 0.134; in the assay with mubritinib, -0.097.

As for TGFBRAP1 (UniProt Q8WUH2), the log2 fold change with bafetinib is -0.05; in [1] it was 0.482 (active); with nilotinib, -0.122; in assay [2] it was -0.125; with dasatinib, -0.153; in [3], 0.091. Also, the log2 fold change was -0.151 in [4], -0.16 in [5], 0.032 with tipifarnib and 0.053 with mubritinib.

Take TBC1D23 (UniProt Q9NUY8): the log2 fold change is -0.141 in the assay with bafetinib; 0.041 in assay [1]; -0.113 in the assay with nilotinib; -0.032 in assay [2]; -0.155 with dasatinib; -0.056 in assay [3]. The log2 fold change in assay [4] is 0.025; in assay [5], 0.006; in the assay with tipifarnib it was 0.003; with mubritinib it was -0.011.

As to TFR2 (UniProt Q9UP52), the log2 fold change with bafetinib was -0.226 (active); in assay [1], -0.012; with nilotinib, 0.012; in [2], -0.074; in the assay with dasatinib, 0.006; in assay [3] it was -0.026. Also, the log2 fold change was -0.019 in assay [4], 0.054 in assay [5], 0.025 with tipifarnib and 0.041 with mubritinib.

With SUPT5H (UniProt O00267), the log2 fold change was -0.044 in the assay with bafetinib; 0.033 in assay [1]; -0.055 with nilotinib; -0.042 in [2]; -0.082 with dasatinib; 0.01 in [3]. Besides, the log2 fold change was 0.024 in assay [4], 0.036 in assay [5], -0.037 with tipifarnib and 0.031 with mubritinib.

On to TIMM10B (UniProt Q9Y5J6), for which the log2 fold change in the assay with bafetinib is 0.4; in assay [1], -0.138; in the assay with nilotinib it was 0.006; in assay [2] it was -0.04; in the assay with dasatinib, 0.138; in assay [3] it was -0.052. Besides, the log2 fold change in assay [4] is 0.01; in [5], 0.224; with tipifarnib it was -0.001; with mubritinib, 0.065.

Consider TFB2M (UniProt Q9H5Q4), for which the log2 fold change with bafetinib was -0.046; in assay [1], 0.008; with nilotinib it was -0.043; in [2], -0.024; with dasatinib, -0.099; in assay [3], 0.009. In addition, the log2 fold change in assay [4] was 0.012; in [5], -0.004; with tipifarnib, -0.132; in the assay with mubritinib, -0.039.

In the case of STARD7 (UniProt Q9NQZ5), the log2 fold change is -0.043 with bafetinib; 0.109 in [1]; -0.057 with nilotinib; 0.081 in [2]; -0.035 with dasatinib; 0.094 in assay [3]. In addition, the log2 fold change in assay [4] is 0.021; in assay [5], -0.007; with tipifarnib it was -0.026; in the assay with mubritinib, 0.032.

TIMM44 (UniProt O43615): the log2 fold change was -0.355 (active) with bafetinib; 0.045 in assay [1]; -0.062 in the assay with nilotinib; -0.066 in assay [2]; -0.192 in the assay with dasatinib; 0.006 in assay [3]. In addition, the log2 fold change in assay [4] was 0.026; in assay [5], -0.002; with tipifarnib, -0.054; with mubritinib, 0.001.

Regarding STAT5B (UniProt P51692), the log2 fold change with bafetinib is -0.056; in assay [1], 0.109; with nilotinib, -0.218; in [2], -0.432; with dasatinib, -0.443 (active); in assay [3] it was 0.162. The log2 fold change in assay [4] was 0.07; in assay [5], 0.08; with tipifarnib it was -0.163; in the assay with mubritinib, 0.308.

On to SREK1 isoform 2 (UniProt Q8WXA9), for which the log2 fold change is 0.07 in the assay with bafetinib; 0.015 in [1]; 0.156 with nilotinib; -0.593 (active) in assay [2]; -0.095 with dasatinib; 0.005 in assay [3]. Moreover, the log2 fold change in assay [4] is -0.006; in assay [5], -0.11; in the assay with tipifarnib it was 0.031; in the assay with mubritinib, 0.063.

For the target TFAM (UniProt Q00059), the log2 fold change with bafetinib is 0.034; in assay [1], 0.013; in the assay with nilotinib, -0.025; in [2], 0.023; with dasatinib, 0.077; in assay [3], 0.003. The log2 fold change in [4] was -0.048; in assay [5] it was -0.038; in the assay with tipifarnib, 0.039; with mubritinib it was -0.068.

On to TIMM10 (UniProt P62072), for which the log2 fold change in the assay with bafetinib is -0.081; in assay [1] it was 0.027; in the assay with nilotinib, 0.014; in assay [2] it was 0.005; with dasatinib, 0.114; in [3] it was -0.027. Further, the log2 fold change in assay [4] is -0.05; in [5], 0.153; with tipifarnib it was 0.048; with mubritinib, -0.024.

For the target TJP1 (UniProt Q07157), the log2 fold change in the assay with bafetinib was -0.061; in [1] it was 0.008; in the assay with nilotinib, 0.024; in assay [2], -0.199; with dasatinib, -0.092; in assay [3], -0.037. For the same target, the log2 fold change in assay [4] was -0.028; in assay [5], -0.02; with tipifarnib, -0.025; in the assay with mubritinib, 0.073.
